Source: PubChem
GAA inhib = qHTS Assay for Inhibitors of Human alpha-Glucosidase as a Potential Chaperone Treatment of Pompe Disease; Lysosomal alpha-glucosidase (Homo sapiens), P10253; hit rate 0.005% among 200,000; purified human GAA, 4-MU-alpha-glucoside fluorescence; Potency, µM (highest dose often 76.9 µM), inactives show top-dose activity change, negative = inhibition, usual class: inhibitors;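 also: potency is read from the fitted curve at half-maximal effect; plate controls were uninhibited enzyme wells for no effect and no-enzyme background for full effect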
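Endpoint fluorogenic read: 20 min room-temperature reaction of 4 nM human alpha-glucosidase with 400 uM 4-methylumbelliferyl-alpha-D-pyranoside, pH 5.0, quenched with 1M NaOH/1M glycine pH 10. AC50 from Hill modeling.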
GAA glycogen = qHTS Assay for Inhibitors and Activators of Human alpha-Glucosidase Cleavage of Glycogen; Lysosomal alpha-glucosidase (Homo sapiens), P10253; recombinant GAA, glycogen substrate, Amplex Red glucose oxidase fluorescence; AID 2100, 2009; hit rate 0.38% among 300,000; Potency, µM (highest dose often 76.4 µM), for the others: at the highest dose activity change, negative = inhibition, actives largely listed as inhibitors;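 also: potency is read from the fitted curve at half-maximal effect; 0% = full enzyme reaction and -100% = no-enzyme basal signal; the screen sought inhibitors and activators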
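qHTS, 1536-well; enzyme 4 nM final; cpd up to 77 uM; substrate bovine liver glycogen 30 ug; 50 mM citrate/phosphate pH 5.0, 0.01% Tween-20; 37 C, 40 min; Amplex Red detection 45 min RT; Hill fit → AC50.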
Menin-MLL TR inh = qHTS Assay for Inhibitors Targeting the Menin-MLL Interaction in MLL Related Leukemias: Competition With Texas Red Labeled MLL-derived Mutant Peptide. AID 1768, 2009. hit rate 0.23% among 270,000. Menin + Texas Red MLL mutant peptide, fluorescence polarization. Potency, µM (doses to about 61.6 µM), for inactives: at the top dose FP activity change, negative = inhibition, actives largely listed as inhibitors; active = well fitted inhibition curve with a large enough effect in the polarisation, with a control signal flat, not every such curve was filed as active; inconclusive = small, poorly fitted or top-dose-only effect, or effect the other way, or a change in a side signal; inactive = no such curve, though single readings can be large or run the other way; the % refers to the polarisation; also: potency is read from the fitted curve at half-maximal effect; % of control where 0% means no effect
Target sequence (O00255 whole entry, looked up): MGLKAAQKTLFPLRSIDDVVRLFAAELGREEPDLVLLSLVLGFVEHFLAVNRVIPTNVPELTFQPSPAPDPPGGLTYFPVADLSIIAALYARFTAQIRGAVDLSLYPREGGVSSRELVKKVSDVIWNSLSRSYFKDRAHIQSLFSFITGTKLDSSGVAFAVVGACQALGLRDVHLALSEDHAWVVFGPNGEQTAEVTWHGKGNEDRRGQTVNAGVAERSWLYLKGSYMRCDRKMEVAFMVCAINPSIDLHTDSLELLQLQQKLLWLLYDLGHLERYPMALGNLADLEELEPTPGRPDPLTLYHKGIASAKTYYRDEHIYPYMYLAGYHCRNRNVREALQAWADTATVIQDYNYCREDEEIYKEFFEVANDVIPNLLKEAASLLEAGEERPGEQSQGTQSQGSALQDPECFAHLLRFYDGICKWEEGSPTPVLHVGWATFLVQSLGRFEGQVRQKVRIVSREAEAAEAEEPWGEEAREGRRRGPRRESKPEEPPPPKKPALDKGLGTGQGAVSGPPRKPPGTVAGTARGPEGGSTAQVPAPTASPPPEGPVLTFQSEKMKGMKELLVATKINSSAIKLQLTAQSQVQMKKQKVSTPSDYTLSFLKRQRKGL
CXXC DNA block = qHTS Fluorescence Polarization Assay for Inhibitors of MLL CXXC domain - DNA interaction | Potency, µM (top dose mostly 115 µM), inactives show at the highest dose activity change, negative = inhibition, usual class: inhibitors | AID 2662, 2010 | Histone-lysine N-methyltransferase 2A (Homo sapiens), Q03164 | hit rate 0.037% among 290,000 | MLL-CXXC / FITC-HOXA9 DNA fluorescence polarization; active = well fitted inhibition curve with a large enough effect in the polarisation, with a control signal flat, not every such curve was filed as active; inconclusive = small, poorly fitted or top-dose-only effect, or effect the other way, or a change in a side signal; inactive = no such curve, though single readings can be large or run the other way; the % refers to the polarisation; also: potency is read from the fitted curve at half-maximal effect
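Purified MLL-CXXC (added from a 7 uM solution) was preincubated 5 min at ambient with pinned compounds in 50 mM Tris-HCl pH 7.5, 50 mM NaCl, 1 mM DTT, 0.05% BSA. Fluorescein-labeled HOX-A9 DNA (50 nM solution) followed, 30 min, then polarization read.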
GAA spleen mod = qHTS Assay for Inhibitors and Activators of Human alpha-Glucosidase From Spleen Homogenate; Lysosomal alpha-glucosidase (Homo sapiens), P10253; human spleen homogenate, 4-MU-alpha-glucoside fluorescence; Potency, µM (highest dose often 79.9 µM), for inactives: at the highest dose activity change, negative = inhibition, usual class: inhibitors; hit rate 0.006% among 240,000;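 also: potency is read from the fitted curve at half-maximal effect; 0% = enzyme with vehicle and -100% = no enzyme basal signal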
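Enzyme source: human spleen homogenate, 1 ug/well. Buffer 50 mM citric acid/K phosphate pH 5.0, 0.01% Tween-20. 4-MU-alpha-glucoside 1 mM; 37 C x 40 min; NaOH/glycine stop; fluorescence.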
Menin MLL FP FL = qHTS Assay for Inhibitors Targeting the Menin-MLL Interaction in MLL Related Leukemias: Competition With Fluorescein Labeled MLL-derived Peptide; Fluorescence polarization, fluorescein-MLL peptide displacement from menin; FP activity change, % at 61.4 µM; AID 1766, 2009; 290,000 tested, under 10 active; active = well fitted curve in the direction sought with a large enough effect in the polarisation, not every such curve was filed as active; inconclusive = small, poorly fitted or top-dose-only effect, or effect the other way, or a change in a side signal; inactive = no such curve, though single readings can be large or run the other way; the % refers to the polarisation; also: % of control where 0% means no effect
The depositor's hits bear a star; ? = inconclusive; . = no result shown; ! = a repeat was not active; [ ] = dose if it differs, or a comment. An excerpt weighted towards active compounds, which were near 0.45% of everything screened. Unless noted, calls follow the shape of the dose curve; as a rule, active = well fitted curve in the direction sought with a large enough effect; inconclusive = small, poorly fitted or top-dose-only effect, or another doubt; inactive = no such curve, though single readings can be large; an effect the other way counts as inactive or inconclusive.

SMILES	GAA inhib	GAA glycogen	Menin-MLL TR inh	CXXC DNA block	GAA spleen mod	Menin MLL FP FL
O=S(=O)(Nc1ccc(S(=O)(=O)Nc2ccccc2)cc1)c1ccccc1	-9.9%	-9.4%	?	-19.9%	-4.4%	-4.9
CCOC(=O)C1CCCN(Cc2nc(N)nc(Nc3ccccc3)n2)C1 (stereo not given)	?	3.98µM*	-6.7%	-4.3%	5.4%	1.1
COc1cc(C2C(C#N)=C(C)NC3=C2C(=O)CC(C)(C)C3)cc(OC)c1O (stereo not given)	-8.3%	12.5µM*	3.3%	5.9%	-1.6%	-0.9
O=C(O)CCCNc1cc(N2CCN(C(=O)c3ccco3)CC2)c2noc3c2c1C(=O)c1ccccc1-3	.	-5.7%[76.3 µM]	15.8µM*	?	.	?
C#CCOc1ccc(C(=O)N(C)c2ccccc2I)cc1	.	.	-6.7%	.	-6.1%	-0.1
N#CCCn1c(=O)c(-c2ccccc2)nc2cnc(OCc3ccccc3)nc21	.	.	10.3%	.	-1.3%	2.2
O=C1CC(Nc2ccc(N3CCOCC3)cc2)C(=O)N1Cc1ccccc1 (stereo not given)	-4.9%	12.6µM*	1.9%	-8.3%	-0.4%	1.0
CC(=O)O[C@@H]1CC2C(C)(C)C(=O)C=C[C@]2(C)C2CC[C@]3(C)C(=CC[C@H]3C3CO[C@@H](C(C)(C)O)[C@H](O)C3)[C@@]21C (stereo not given in full)	.	.	-9.0%	.	4.5%	12.7
Nc1cc(C(=O)O)ccc1Nc1ccc(F)c(F)c1	-5.6%	12.5µM*	?	1.8%	3.2%	0.6
O=C(NNC(=O)c1cc2cc3ccccc3nc2s1)c1ccc(F)cc1	-7.6%	9.1%	3.16µM*	30.4%	-5.9%	1.8
CC(=O)OCC[N+](C)(C)C	-0.6%[15.4 µM]	9.92µM*!	-0.7%	6.9%	1.7%	1.8
O=C(c1cccc2ccccc12)N1CCCCC1	.	-7.6%[76.3 µM]	-3.0%	3.3%	.	1.8
Cc1cccc(N2CCN(Cc3cc(=O)n4ccsc4n3)CC2)c1C	-1.1%	0.8%	10.4%	-1.0%	-2.7%	2.4
C1CCc2nnc(-c3nnc4n3CCCCC4)n2CC1	-1.2%	3.6%	0.4%	3.1%	-13.6%	2.2
COCCCNC(=S)Nc1ccc(N2CCCCC2)cc1	1.6%	14.1µM*	-12.9%	-15.8%	1.9%	0.1
O=C(NCc1n[nH]c(=S)n1-c1ccc(Cl)c(Cl)c1)c1ccco1	.	-12.8%[76.3 µM]	.	23.0%	.	.
c1ccc(Nc2cc(Nc3ccccc3)[nH]n2)cc1	-9.9%	28µM*	?	0.0%	-9.7%	-1.5
CCOc1cccc(C(=O)NC(=S)Nc2ccc(N3CCN(CC)CC3)cc2)c1	-10.1%	-19.3%	7.08µM*	-2.4%	-0.8%	-7.8
C/C=C1\COC(C(=O)NC)(C(F)(F)F)C=C1C=C1CCCCC1 (stereo not given)	.	.	1.1%	.	-12.6%	-2.3
CO[C@H]1C=CO[C@@]2(C)Oc3c(C)c(O)c4c(O)c(c5c(nc6cc(C)ccn65)c4c3C2=O)NC(=O)C(C)=CC=C[C@H](C)[C@H](O)[C@@H](C)[C@@H](O)[C@@H](C)[C@H](OC(C)=O)[C@@H]1C	3.9%[15.4 µM]	20µM*	-21.2%	4.6%	-2.3%	0.2
c1ccc(C(c2ccccc2)N2CCC3(CCNCC3)CC2)cc1	.	.	-5.0%	.	-13.4%	-1.4
Cc1cc(O)c(C(C)C)cc1NS(=O)(=O)c1ccccc1	-3.8%	9.92µM*	0.0%	2.7%	-2.8%	3.7
C=CCC(CC=C)(CNC(=O)C(=O)Nc1cccc(C(F)(F)F)c1)c1ccccc1	.	-13.2%[76.3 µM]	.	.	.	.
O=C(CN1CCN(c2ccccc2O)CC1)NC(=O)NC1CCCC1	0.7%	3.98µM*	-11.9%	-7.9%	-3.2%	-0.3
CCOc1ccc(C(=O)c2cn(CC(=O)Nc3ccc(F)cc3)c3cc4c(cc3c2=O)OCCO4)cc1	.	12.8%[76.3 µM]	.	.	.	.
SMILES	GAA inhib	GAA glycogen	Menin-MLL TR inh	CXXC DNA block	GAA spleen mod	Menin MLL FP FL
Cc1ccc(C)n1-c1ccc(-c2nnc3n2CCCCC3)s1	1.7%	35.5µM*	-10.9%	-6.3%	-3.0%	5.0
Cc1ccc2cc(CN(C(=O)c3cccc(Cl)c3)c3ccccc3)c(=O)[nH]c2c1	.	13.0%[76.3 µM]	.	.	.	.
O=c1cc(CN2CCN(c3ccccc3O)CC2)nc2sccn12	0.2%	7.88µM*	0.3%	-13.5%	3.1%	-19.6
NCCc1ccc(O)c(O)c1	5.5%[15.4 µM]	1.98µM*	6.7%	-2.4%	9.0%	2.8
COCCNC(=O)/C(C#N)=C/c1c(N2CCN(C)CC2)nc2c(C)cccn2c1=O	.	0.3%	15.4%	-6.0%	.	-1.0
Nc1nonc1-c1nc2ccccc2n1Cc1c(Cl)cccc1Cl	.	-4.9%[76.3 µM]	.	.	.	.
Cc1ccc2cc(N)ccc2n1	?	22.0%	2.3%	-8.6%	5.4%	-7.3
O=C(COC(=O)CCC1CCCC1)Nc1nc2c(F)c(F)c(F)cc2s1	0.0%	2.3%	25.1µM*	1.4%	4.8%	10.1
CCCc1cc(=O)[nH]c(Nc2cc(C)ccc2OC)n1	.	-6.9%[76.3 µM]	.	.	.	.
NC(=O)N/N=C/c1coc2ccc(O)cc2c1=O	-25.7%	15.8µM*	.	4.5%	3.1%	5.6
Cc1cccc(NC(=O)COc2ccccc2C(=O)NC(C)c2ccccc2)c1 (stereo not given)	.	.	.	-3.5%	.	.
CC(Cc1ccc(O)c(O)c1)(NN)C(=O)O (stereo not given)	.	.	-9.9%	.	-3.7%	1.6
O=C(Cn1c(=O)n(-c2ccccc2Cl)c(=O)c2sc3ccccc3c21)NC1CCCC1	.	7.5%[76.3 µM]	.	.	.	.
CC[C@H]1OC(=O)[C@H](C)C(=O)[C@H](C)[C@@H](OC2O[C@H](C)C[C@H](N(C)C)[C@@H]2O)[C@@](C)(OC)C[C@@H](C)C(=O)[C@@H](C)C2N(CCCCn3cnc(-c4cccnc4)c3)C(=O)O[C@@]21C (stereo not given in full)	.	.	22.6%	-0.8%	.	0.9
CCc1ccc(CNc2ccc(O)cc2)cc1	-7.0%	?	35.5µM*	3.0%	-5.3%	-1.9
C[N+](C)(C)CCOC(=O)CCC(=O)OCC[N+](C)(C)C	.	.	-1.9%	-10.9%	4.2%	0.4
COc1ccc(NC(=O)CCCc2nnc3n(C(C)C)c(=O)c4sccc4n23)cc1Cl	.	-7.1%[76.3 µM]	.	.	.	.
CCOc1ccc(-c2cc3nc(C4CCN(C(=O)OC(C)(C)C)CC4)c(C(=O)Nc4ccc(C)cc4C)cn3n2)cc1	.	35.5µM*	.	.	.	.
CCn1c(CN2CCCCC2)nc2cc(NC(=O)COc3ccc(C(C)(C)C)cc3)ccc21	.	-11.1%[76.3 µM]	.	.	.	.
